{"source": "paper PMC11066047", "key": {"[1]": {"target": "Small ribosomal subunit protein bS1m (UniProt Q02950)", "assay": "cross-link between two proteins; cross-linking mass spectrometry"}, "[2]": {"target": "Nucleolar complex protein 14 (UniProt Q99207)", "assay": "cross-link between two proteins"}, "[3]": {"target": "Something about silencing protein 10 (UniProt Q12136)", "assay": "cross-link between two proteins"}, "[4]": {"target": "Small ribosomal subunit protein uS8m (UniProt Q03799)", "assay": "cross-link between two proteins; cross-linking mass spectrometry"}, "[5]": {"target": "Eukaryotic translation initiation factor 3 subunit A (UniProt P38249)", "sequence (P38249 whole entry)": "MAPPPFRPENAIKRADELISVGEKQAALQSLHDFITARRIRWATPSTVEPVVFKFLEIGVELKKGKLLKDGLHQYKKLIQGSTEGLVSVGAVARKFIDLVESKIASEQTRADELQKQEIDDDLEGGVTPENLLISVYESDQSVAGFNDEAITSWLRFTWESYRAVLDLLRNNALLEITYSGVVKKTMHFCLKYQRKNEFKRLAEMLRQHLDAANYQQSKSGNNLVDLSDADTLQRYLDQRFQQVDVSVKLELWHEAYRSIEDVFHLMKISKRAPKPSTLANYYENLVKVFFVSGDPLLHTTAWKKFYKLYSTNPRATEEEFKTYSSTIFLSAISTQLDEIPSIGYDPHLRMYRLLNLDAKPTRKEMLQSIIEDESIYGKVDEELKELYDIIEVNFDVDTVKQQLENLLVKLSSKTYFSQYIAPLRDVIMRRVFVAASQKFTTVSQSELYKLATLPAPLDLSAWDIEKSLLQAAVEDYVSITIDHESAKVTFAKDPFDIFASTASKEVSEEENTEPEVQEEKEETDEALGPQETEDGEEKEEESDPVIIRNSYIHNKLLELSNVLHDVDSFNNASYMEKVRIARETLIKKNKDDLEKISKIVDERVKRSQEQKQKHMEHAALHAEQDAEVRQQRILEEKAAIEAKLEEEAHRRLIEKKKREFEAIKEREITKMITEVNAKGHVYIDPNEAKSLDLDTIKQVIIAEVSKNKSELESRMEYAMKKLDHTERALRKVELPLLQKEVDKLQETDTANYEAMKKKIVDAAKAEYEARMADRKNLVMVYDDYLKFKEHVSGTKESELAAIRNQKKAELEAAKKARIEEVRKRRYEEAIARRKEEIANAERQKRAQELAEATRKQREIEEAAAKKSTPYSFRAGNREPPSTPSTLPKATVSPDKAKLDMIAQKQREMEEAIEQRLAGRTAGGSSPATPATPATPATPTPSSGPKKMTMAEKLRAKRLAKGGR", "assay": "cross-link between two proteins; cross-linking mass spectrometry"}, "Histone H3": {"target": "Histone H3 (UniProt P61830)", "assay": "cross-link between two proteins; cross-linking mass spectrometry"}}}
{"substance": "Small ribosomal subunit protein bS18m, P40033", "values": [{"measurement": "listed as a hit", "setting": "[1]", "value": "yes"}]}
{"substance": "Ribosomal RNA small subunit methyltransferase NEP1, Q06287", "values": [{"measurement": "listed as a hit", "setting": "[2]", "value": "yes"}, {"measurement": "listed as a hit", "setting": "[3]", "value": "yes"}]}
{"substance": "Small ribosomal subunit protein mS23, P40496", "values": [{"measurement": "listed as a hit", "setting": "[4]", "value": "yes"}]}
{"substance": "Eukaryotic translation initiation factor 3 subunit B, P06103", "values": [{"measurement": "listed as a hit", "setting": "[5]", "value": "yes"}]}
{"substance": "Histone H4, P02309", "values": [{"measurement": "listed as a hit", "setting": "Histone H3", "value": "yes"}]}
